Reference: PubChem BioAssay AID1159580 (chemical genetic matrix, 2015)
The whole screen tested about 5,500 compounds, of which about 2,000 (36%) were called active. Inconclusive results (about 18%) are left out. Rule as the data show it: active = normalized growth mostly below about 0.91 (no sharp cut-off); inconclusive = no clear call, values can overlap the other calls; inactive = mostly above about 0.92. The list shows a part of the results.

Test: chemical genetic growth profiling, strain panel (AID 1159580);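 also: tested at 20 µM; growth read once vehicle control cultures reached saturation at 30 °C; 1 = growth at the plate median or of vehicle wells; lower values mean less growth of the strain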
Settings: growth OD

Measured: normalized growth

CC(=O)N1CCN(c2ccc(OCC3CO[C@](Cn4ccnc4)(c4ccc(Cl)cc4Cl)O3)cc2)CC1 (some centres undefined)
active: S. cerevisiae deletion strains, locus YJL187C, strain SWE1, stronger effect = lower value 0.0925 | S. cerevisiae deletion strains, locus YJR043C, strain POL32, stronger effect = lower value 0.094 | S. cerevisiae deletion strains, locus YJR066W, strain TOR1, stronger effect = lower value 0.0283 | S. cerevisiae deletion strains, locus YJR075W, strain HOC1, stronger effect = lower value 0.0852 | S. cerevisiae deletion strains, locus YKL068W, stronger effect = lower value 0.931 | S. cerevisiae deletion strains, locus YKL085W, strain MDH1 (second series), stronger effect = lower value 0.795 | S. cerevisiae deletion strains, locus YKL085W, strain MDH1, stronger effect = lower value 0.795 | S. cerevisiae deletion strains, locus YKL160W, strain elf1, stronger effect = lower value 0.104 | S. cerevisiae deletion strains, locus YKL190W, strain CNB1, stronger effect = lower value 0.0638 | S. cerevisiae deletion strains, locus YKR001C, strain vps1, stronger effect = lower value 0.112 | S. cerevisiae deletion strains, locus YKR026C, strain gcn3, stronger effect = lower value 0.168 | S. cerevisiae deletion strains, locus YKR091W, strain srl3, stronger effect = lower value 0.108 | S. cerevisiae deletion strains, locus YLL001W, strain dnm1, stronger effect = lower value 0.102 | S. cerevisiae deletion strains, locus YLL026W, stronger effect = lower value 0.0778 | S. cerevisiae deletion strains, locus YLL041C, strain sdh2, stronger effect = lower value 0.0858 | S. cerevisiae deletion strains, locus YLR027C, strain aat2, stronger effect = lower value 0.0792 | S. cerevisiae deletion strains, locus YLR039C, strain RIC1, stronger effect = lower value 0.444 | S. cerevisiae deletion strains, locus YLR058C, strain SHM2, stronger effect = lower value 0.072 | S. cerevisiae deletion strains, locus YLR102C, strain apc9, stronger effect = lower value 0.0929 | S. cerevisiae deletion strains, locus YLR113W, strain HOG1, stronger effect = lower value 0.16 | S. cerevisiae deletion strains, locus YLR221C, strain rsa3, stronger effect = lower value 0.0852 | S. cerevisiae deletion strains, locus YLR258W, strain gsy2, stronger effect = lower value 0.0919 | S. cerevisiae deletion strains, locus YLR262C, strain YPT6 (second series), stronger effect = lower value 0.314 | S. cerevisiae deletion strains, locus YLR262C, strain YPT6, stronger effect = lower value 0.523 | S. cerevisiae deletion strains, locus YLR268W, strain sec22, stronger effect = lower value 0.0953 | S. cerevisiae deletion strains, locus YLR320W, strain mms22, stronger effect = lower value 0.104 | S. cerevisiae deletion strains, locus YLR330W, strain CHS5, stronger effect = lower value 0.0775 | S. cerevisiae deletion strains, locus YLR342W, strain FKS1 (second series), stronger effect = lower value 0.0863 | S. cerevisiae deletion strains, locus YLR342W, strain FKS1, stronger effect = lower value 0.0875 | S. cerevisiae deletion strains, locus YLR357W, strain rsc2, stronger effect = lower value 0.231 | S. cerevisiae deletion strains, locus YLR370C, strain arc18, stronger effect = lower value 0.0894 | S. cerevisiae deletion strains, locus YLR371W, strain rom2, stronger effect = lower value 0.104 | S. cerevisiae deletion strains, locus YLR384C, strain iki3, stronger effect = lower value 0.0857 | S. cerevisiae deletion strains, locus YLR418C, strain cdc73, stronger effect = lower value 0.123 | S. cerevisiae deletion strains, locus YML016C, strain PPZ1, stronger effect = lower value 0.0722 | S. cerevisiae deletion strains, locus YML032C, strain rad52, stronger effect = lower value 0.112 | S. cerevisiae deletion strains, locus YML120C, strain ndi1, stronger effect = lower value 0.0823 | S. cerevisiae deletion strains, locus YML124C, strain tub3, stronger effect = lower value 0.0927 | S. cerevisiae deletion strains, locus YMR058W, strain fet3, stronger effect = lower value 0.0959 | S. cerevisiae deletion strains, locus YMR078C, strain ctf18, stronger effect = lower value 0.112 | S. cerevisiae deletion strains, locus YMR125W, strain sto1, stronger effect = lower value 0.102 | S. cerevisiae deletion strains, locus YMR129W, stronger effect = lower value 0.0847 | S. cerevisiae deletion strains, locus YMR205C, strain PFK2, stronger effect = lower value 0.141 | S. cerevisiae deletion strains, locus YMR223W, strain ubp8, stronger effect = lower value 0.105 | S. cerevisiae deletion strains, locus YMR231W, strain pep5, stronger effect = lower value 0.403 | S. cerevisiae deletion strains, locus YMR263W, strain SAP30, stronger effect = lower value 0.157 | S. cerevisiae deletion strains, locus YMR307W, strain GAS1, stronger effect = lower value 0.159 | S. cerevisiae deletion strains, locus YNL067W, strain RPL9B, stronger effect = lower value 0.0729 | S. cerevisiae deletion strains, locus YNL071W, strain lat1, stronger effect = lower value 0.0698 | S. cerevisiae deletion strains, locus YNL183C, strain NPR1, stronger effect = lower value 0.0744 | S. cerevisiae deletion strains, locus YNL209W, strain ssb2, stronger effect = lower value 0.195 | S. cerevisiae deletion strains, locus YNL233W, strain BNI4, stronger effect = lower value 0.0732 | S. cerevisiae deletion strains, locus YNL248C, strain rpa49, stronger effect = lower value 0.0896 | S. cerevisiae deletion strains, locus YNL250W, strain rad50, stronger effect = lower value 0.896 | S. cerevisiae deletion strains, locus YNL271C, strain bni1, stronger effect = lower value 0.906 | S. cerevisiae deletion strains, locus YNL298W, strain CLA4, stronger effect = lower value 0.246 | S. cerevisiae deletion strains, locus YNL307C, strain MCK1, stronger effect = lower value 0.0791 | S. cerevisiae deletion strains, locus YNL322C, strain KRE1 (second series), stronger effect = lower value 0.115 | S. cerevisiae deletion strains, locus YNR049C, strain mso1, stronger effect = lower value 0.0955 | S. cerevisiae deletion strains, locus YNR052C, strain pop2, stronger effect = lower value 0.144 | S. cerevisiae deletion strains, locus YOL147C, strain pex11, stronger effect = lower value 0.0768 | S. cerevisiae deletion strains, locus YOR001W, strain rrp6, stronger effect = lower value 0.0988 | S. cerevisiae deletion strains, locus YOR061W, strain CKA2, stronger effect = lower value 0.125 | S. cerevisiae deletion strains, locus YOR069W, strain VPS5, stronger effect = lower value 0.0927 | S. cerevisiae deletion strains, locus YOR070C, strain gyp1, stronger effect = lower value 0.0793 | S. cerevisiae deletion strains, locus YOR080W, strain dia2, stronger effect = lower value 0.096 | S. cerevisiae deletion strains, locus YOR083W, strain WHI5, stronger effect = lower value 0.136 | S. cerevisiae deletion strains, locus YOR106W, strain vam3, stronger effect = lower value 0.116 | S. cerevisiae deletion strains, locus YOR136W, strain idh2, stronger effect = lower value 0.112 | S. cerevisiae deletion strains, locus YOR144C, strain elg1, stronger effect = lower value 0.0877 | S. cerevisiae deletion strains, locus YOR184W, strain ser1, stronger effect = lower value 0.0917 | S. cerevisiae deletion strains, locus YOR231W, strain MKK1, stronger effect = lower value 0.157 | S. cerevisiae deletion strains, locus YOR265W, strain rbl2, stronger effect = lower value 0.0927 | S. cerevisiae deletion strains, locus YOR270C, strain vph1, stronger effect = lower value 0.112 | S. cerevisiae deletion strains, locus YOR290C, strain snf2, stronger effect = lower value 0.0982 | S. cerevisiae deletion strains, locus YOR316C, strain cot1, stronger effect = lower value 0.0844 | S. cerevisiae deletion strains, locus YPL051W, strain arl3, stronger effect = lower value 0.141 | S. cerevisiae deletion strains, locus YPL078C, strain atp4, stronger effect = lower value 0.0953 | S. cerevisiae deletion strains, locus YPL106C, strain sse1, stronger effect = lower value 0.137 | S. cerevisiae deletion strains, locus YPL240C, strain hsp82, stronger effect = lower value 0.09 | S. cerevisiae deletion strains, locus YPL256C, strain CLN2, stronger effect = lower value 0.182 | S. cerevisiae deletion strains, locus YPR119W, strain clb2, stronger effect = lower value 0.105 | S. cerevisiae deletion strains, locus YPR163C, strain tif3, stronger effect = lower value 0.105 | S. cerevisiae deletion strains, locus YPR167C, strain met16, stronger effect = lower value 0.1 | S. cerevisiae deletion strains, strain wtn01, stronger effect = lower value 0.0951 | S. cerevisiae strains, strain wild type, stronger effect = lower value 0.0668
inactive: S. cerevisiae deletion strains, locus YKL009W, strain mrt4, stronger effect = lower value 0.994 | S. cerevisiae deletion strains, locus YOL012C, strain htz1 0.25 | S. cerevisiae deletion strains, locus YPR141C, strain kar3, stronger effect = lower value 0.971
